Structures are written as SMILES.

The nature of one experiment: EMT-state selective cytotoxicity in co-culture – imaging, PC-3E GFP, TEM4-18 mCherry, primary screen (AID 1345086).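 Also: cells exposed to compound for 72 h before imaging.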 As to conditions: PC-3E GFP / TEM4-18 mCherry co-culture, imaging cell counts; measured here: epithelial PC-3E GFP cell survival; at 1 µM.
`O=C(O)c1cc2ccccc2[nH]1`: the normalised cell number is 0.91.

In turn, `O=C(/C=C/c1ccccc1)c1ccc(O[C@@H]2O[C@H](CO)[C@@H](O)[C@H](O)[C@H]2O)cc1O` had a normalised cell number of 0.9.

`CC(C)=CCc1c2c(c3occ(-c4ccc(O)cc4)c(=O)c3c1O)C=CC(C)(C)O2` yielded a normalised cell number of 1.04.

As for `N#Cc1ccc2c(c1)N(CCCN1CCC(O)CC1)c1ccccc1S2`, the normalised cell number turned out to be 0.87.

Take `CON`: the normalised cell number came out at 1.15.

As for `CC(C)=CCc1c2c(c3occ(-c4ccc(O)c(O)c4)c(=O)c3c1O)C=CC(C)(C)O2`, the normalised cell number is 1.03.

Take `CC(C)=CCOc1cc2oc(=O)ccc2cc1O`: the normalised cell number turned out to be 1.12.

In turn, `C=C(C)[C@H]1COc2cc3oc(=O)ccc3cc2O1` registered a normalised cell number of 1.17.

In turn, `C=NC(C(=O)NC1C(=O)N2C1SC(C)(C)C2C(=O)O)c1ccccc1` (centres undefined) returned a normalised cell number of 0.88.

Regarding `O=C1C=CC(=C(c2ccc(O)cc2)c2ccc(O)cc2)C=C1`, the normalised cell number came to 1.03.

`NC1=NCCN1CC(=O)O`: the normalised cell number was determined as 1.1.

For the compound `CC(=O)c1c(O)c(C)c(O)c2c1OC1=CC(=O)C(C(C)=O)C(=O)C12C` (centres undefined), the normalised cell number is 1.06.

`CC(=O)N[C@@H]1[C@@H](O)[C@H](O)[C@@H](CO)O[C@H]1O`: the normalised cell number is 1.

Turning to `NC(Cn1ccc(=O)c(O)c1)C(=O)O` (centres undefined), the normalised cell number turned out to be 0.94.

For `CCOC(=O)[C@H](CCc1ccccc1)N[C@H](C)C(=O)N1C2CCCCC2C[C@H]1C(=O)O` (some centres undefined), the normalised cell number stood at 1.03.

Take `C[C@]12CCC3c4ccc(OS(=O)(=O)O)cc4CCC3C1CC[C@H]2O` (some centres undefined): the normalised cell number stood at 1.3.

Compound `COC1=CC(=O)C=C(OC)C1=O` had a normalised cell number of 0.92.

`C#CCCCCCCCCCCCC(O)CC(O)CO` (centres undefined): the normalised cell number is 0.94.

`COc1c2ccoc2nc2c(OC)c(OCC(O)C(C)(C)O)ccc12` (centres undefined) registered a normalised cell number of 1.

`NC1(C(=O)O)CCCC1` returned a normalised cell number of 1.24.

Take `COc1ccc2c(=O)c(CC(=O)O)coc2c1`: the normalised cell number was 0.98.

With `COc1ccc(-c2coc3cc(O)ccc3c2=O)c(O)c1O`, the normalised cell number worked out at 0.83.

The compound `O=c1[nH]c2cc(Cl)c(Cl)cc2[nH]c1=O` registered a normalised cell number of 0.94.

In turn, `COc1c2c(cc3occ(-c4ccc5c(c4)OCO5)c(=O)c13)OC(C)(C)C=C2` gave a normalised cell number of 1.19.

With `O=C1c2ccc(O)c(O)c2C(=O)c2c(O)ccc(O)c21`, the normalised cell number was found to be 0.82.

Compound `O=C(O)c1cc(=O)c2cccc(O)c2[nH]1` displayed a normalised cell number of 0.88.

Compound `COc1c2ccoc2c(OC)c2oc(=O)ccc12` came in with a normalised cell number of 1.03.

In turn, `CC(=O)O[C@@H]1CC2C(C)(C)[C@H](O)CC[C@]2(C)C2CC[C@@]3(C)[C@H](c4ccoc4)OC(=O)C4OC43[C@@]21C` (some centres undefined) had a normalised cell number of 1.03.

`COc1cc(OC)c2ccc(=O)oc2c1` gave a normalised cell number of 0.96.

Consider `COc1cc(C)c2c(=O)cc(-c3ccccc3)oc2c1`, for which the normalised cell number turned out to be 1.28.

Turning to `COc1c(OC)c2occc2c2oc(=O)ccc12`, the normalised cell number was determined as 1.12.

Turning to `CC1(C)CC2C1CCC1(C)OC1CCC2(C)O` (centres undefined), the normalised cell number turned out to be 0.98.

The experiment is the same for the next values; noted with them: PC-3E GFP / TEM4-18 mCherry co-culture, imaging cell counts; measured here: mesenchymal TEM4-18 mCherry cell survival; at 1 µM.
In turn, `O=C(O)c1cc2ccccc2[nH]1` gave a normalised cell number of 0.95.

Compound `O=C(/C=C/c1ccccc1)c1ccc(O[C@@H]2O[C@H](CO)[C@@H](O)[C@H](O)[C@H]2O)cc1O` showed a normalised cell number of 0.9.

The compound `CC(C)=CCc1c2c(c3occ(-c4ccc(O)cc4)c(=O)c3c1O)C=CC(C)(C)O2` displayed a normalised cell number of 1.06.

Take `N#Cc1ccc2c(c1)N(CCCN1CCC(O)CC1)c1ccccc1S2`: the normalised cell number was found to be 0.92.

`CON` came in with a normalised cell number of 1.18.

`CC(C)=CCc1c2c(c3occ(-c4ccc(O)c(O)c4)c(=O)c3c1O)C=CC(C)(C)O2` registered a normalised cell number of 0.78.

Consider `CC(C)=CCOc1cc2oc(=O)ccc2cc1O`, for which the normalised cell number worked out at 1.16.

Turning to `C=C(C)[C@H]1COc2cc3oc(=O)ccc3cc2O1`, the normalised cell number turned out to be 1.11.

With `C=NC(C(=O)NC1C(=O)N2C1SC(C)(C)C2C(=O)O)c1ccccc1` (centres undefined), the normalised cell number turned out to be 0.99.

`O=C1C=CC(=C(c2ccc(O)cc2)c2ccc(O)cc2)C=C1` gave a normalised cell number of 0.82.

As to `NC1=NCCN1CC(=O)O`, the normalised cell number turned out to be 1.01.

As for `CC(=O)c1c(O)c(C)c(O)c2c1OC1=CC(=O)C(C(C)=O)C(=O)C12C` (centres undefined), the normalised cell number was 0.94.

As to `CC(=O)N[C@@H]1[C@@H](O)[C@H](O)[C@@H](CO)O[C@H]1O`, the normalised cell number was 0.98.

In the case of `NC(Cn1ccc(=O)c(O)c1)C(=O)O` (centres undefined), the normalised cell number was found to be 1.04.

`CCOC(=O)[C@H](CCc1ccccc1)N[C@H](C)C(=O)N1C2CCCCC2C[C@H]1C(=O)O` (some centres undefined) yielded a normalised cell number of 0.93.

For `C[C@]12CCC3c4ccc(OS(=O)(=O)O)cc4CCC3C1CC[C@H]2O` (some centres undefined), the normalised cell number was 1.13.

With `COC1=CC(=O)C=C(OC)C1=O`, the normalised cell number was 0.84.

Take `C#CCCCCCCCCCCCC(O)CC(O)CO` (centres undefined): the normalised cell number was 0.82.

Regarding `COc1c2ccoc2nc2c(OC)c(OCC(O)C(C)(C)O)ccc12` (centres undefined), the normalised cell number came to 0.92.

With `NC1(C(=O)O)CCCC1`, the normalised cell number is 1.06.

With `COc1ccc2c(=O)c(CC(=O)O)coc2c1`, the normalised cell number came to 0.89.

With `COc1ccc(-c2coc3cc(O)ccc3c2=O)c(O)c1O`, the normalised cell number was 0.8.

For `O=c1[nH]c2cc(Cl)c(Cl)cc2[nH]c1=O`, the normalised cell number is 1.02.

Consider `COc1c2c(cc3occ(-c4ccc5c(c4)OCO5)c(=O)c13)OC(C)(C)C=C2`, for which the normalised cell number was 1.14.

Turning to `O=C1c2ccc(O)c(O)c2C(=O)c2c(O)ccc(O)c21`, the normalised cell number came to 0.92.

Compound `O=C(O)c1cc(=O)c2cccc(O)c2[nH]1` gave a normalised cell number of 1.13.

The compound `COc1c2ccoc2c(OC)c2oc(=O)ccc12` displayed a normalised cell number of 1.09.

The compound `CC(=O)O[C@@H]1CC2C(C)(C)[C@H](O)CC[C@]2(C)C2CC[C@@]3(C)[C@H](c4ccoc4)OC(=O)C4OC43[C@@]21C` (some centres undefined) had a normalised cell number of 1.06.

`COc1cc(OC)c2ccc(=O)oc2c1` showed a normalised cell number of 1.05.

`COc1cc(C)c2c(=O)cc(-c3ccccc3)oc2c1` gave a normalised cell number of 1.09.

Consider `COc1c(OC)c2occc2c2oc(=O)ccc12`, for which the normalised cell number came to 1.08.

Take `CC1(C)CC2C1CCC1(C)OC1CCC2(C)O` (centres undefined): the normalised cell number is 1.02.

The record behind these values is PubChem BioAssay.
